PMC4552634, “A New Set of Chemical Starting Points with Plasmodium falciparum Transmission-Blocking Potential for Antimalarial Drug Discovery” (PLoS ONE, 2015)
Screen size: about 13,000 compounds; about 3,200 (25%) showed an effect of 50% or more. The list shows a part of the results.

What follows are compounds tested on P. falciparum stage V gametocytes. Details: 48 h, 5 µM; inhibitor.
Design: BacTiter-Glo ATP luminescence viability of purified stage V gametocytes in 384-well plates, per cent inhibition versus DMSO

First: CC1(C)N=C(N)N=C(N)N1OCc1cccc(C#N)c1 [TCMDC-124037]
Second: CCCC1N=C(N)N=C(N)N1c1ccc(Cl)cc1 (centres unmarked) [TCMDC-131296]
The “% Inhibition” value of the first is lower: -12.77% for the first, -9.139% for the second.

Going from `CCCC(C)Nc1nc(C)cc(N[C@@H](CC(C)C)C(=O)NCc2ccc(C)cc2)n1` (some centres unmarked) [TCMDC-134897] to `Cc1ccc(Nc2nc(C)cc(NC3CC3)n2)cc1` [TCMDC-133469], the “% Inhibition” value rises from -16.22% to 5.355%.

Compared with `Cc1ccc(N2C(=O)C3C(C2=O)C2(c4ccccc4)C(=O)C3(c3ccccc3)C(c3ccccc3)=C2c2ccccc2)cc1` (centres unmarked) [TCMDC-124241], `O=C1OC(c2cc3ccccc3n2S(=O)(=O)c2ccccc2)(c2cc3ccccc3n2S(=O)(=O)c2ccccc2)c2ccccc21` [TCMDC-131245] is higher in “% Inhibition” value: -3.804% for the first, 29.52% for the second.

Compared with `CN1C(=O)[C@H](NC(=O)[C@@H](Cc2ccccc2)NC(=S)Nc2ccccc2)N=C(c2ccccc2)c2ccccc21` [TCMDC-132115], `Cc1cccc2[nH]c(-c3cccc(-c4ccc(NC(=O)NCc5ccccc5)cc4)c3)nc12` [TCMDC-133158] is lower in “% Inhibition” value: 12.99% for the first, -0.2096% for the second.

Going from `CC1CCCN(Cc2c(O)ccc3c(=O)c(-c4nc5ccccc5s4)c(N)oc23)C1` (centres unmarked) [TCMDC-124468] to `CC1CCN(Cc2c(O)ccc3c(CN4CCC(C)CC4)c(O)ccc23)CC1` [TCMDC-137584], the “% Inhibition” value falls from -5.264% to -14.01%.

First: Cc1ccc(-c2nnc(-c3ccc(C(=O)NC4CCN(Cc5ccc(C#N)cc5)CC4)cc3)o2)cc1Br [TCMDC-136130]
Second: Cc1cccc(CN2CCN(c3ncc(C(=O)NC4CC4)cc3Cl)CC2)c1 [TCMDC-134604]
The “% Inhibition” value of the first is lower: -28.74% for the first, 4.534% for the second.

Compared with `Cc1ccc(Cn2c(N3CCC(C(=O)NCc4cccs4)CC3)nc3ccccc32)cc1` [TCMDC-124400], `O=C(Nc1ccc(OC2CCN(Cc3ccccc3)CC2)c(Cl)c1)c1cccs1` [TCMDC-133990] is higher in “% Inhibition” value: 16.64% for the first, 24.3% for the second.

Compared with `C=CCOC(=O)N1CCC(CNCc2cccc(-c3ccc(-c4nc5cccc(C)c5[nH]4)cc3)c2)C1.O=C(O)C(F)(F)F` (centres unmarked) [TCMDC-133040], `C=CCOC(=O)N1CCC(CNCc2cccc(-c3cccc(-c4nc5cccc(C)c5[nH]4)c3)c2)C1.O=C(O)C(F)(F)F` (centres unmarked) [TCMDC-133038] is lower in “% Inhibition” value: 4.148% for the first, -20.08% for the second.

Compared with `Cc1cccc2nc(-c3ccc(-c4ccc(CNCc5ccc(CN)cc5)cc4)s3)[nH]c12` [TCMDC-132809], `COc1ccc(CNCc2ccc(-c3ccc(-c4nc5cccc(C)c5[nH]4)s3)cc2)cc1.O=C(O)C(F)(F)F` [TCMDC-132727] is lower in “% Inhibition” value: 97.61% for the first, 15.75% for the second.

Going from `Cc1cccc2nc(-c3ccc(-c4cccc(CNCCCNS(C)(=O)=O)c4)s3)[nH]c12.O=C(O)C(F)(F)F` [TCMDC-133078] to `CNCCNCc1cccc(-c2ccc(-c3nc4cccc(C)c4[nH]3)s2)c1.O=C(O)C(F)(F)F` [TCMDC-132835], the “% Inhibition” value rises from -8.111% to 98.35%.

First: C=CCOC(=O)N1CCC(CNCc2cccc(-c3ccc(-c4nc5cccc(C)c5[nH]4)s3)c2)C1.O=C(O)C(F)(F)F (centres unmarked) [TCMDC-133043]
Second: Cc1cccc2nc(-c3ccc(-c4cccc(CNCCc5ccncc5)c4)s3)[nH]c12.O=C(O)C(F)(F)F [TCMDC-132853]
The “% Inhibition” value of the first is higher: 63.05% for the first, -22.63% for the second.

Compared with `Cc1cccc2nc(-c3ccc(-c4ccc(CNCc5cccc(N)c5)cc4)s3)[nH]c12.O=C(O)C(F)(F)F` [TCMDC-132932], `FC(F)(F)c1ccc2[nH]c(-c3ccc(-c4ccc(CNCc5cnn(-c6ccccc6)n5)cc4)cc3)nc2c1.O=C(O)C(F)(F)F` [TCMDC-132970] is higher in “% Inhibition” value: -65.22% for the first, -15.1% for the second.

Compared with `COc1cccc(CNC[C@@H](O)[C@H](Cc2ccccc2)NC(=O)c2cc(C(C)C)cc(N3CCCC3=O)c2)c1` [TCMDC-134130], `CCNc1cc(C(=O)N[C@@H](Cc2ccccc2)[C@H](O)CNCc2cc(OC)cc(OC)c2)cc(N2CCCS2(=O)=O)c1` [TCMDC-134557] is lower in “% Inhibition” value: 14.96% for the first, -5.029% for the second.

Going from `CCc1ccc2c(c1O)CCN(C)C2Cc1ccccc1Cl` (centres unmarked) [TCMDC-137165] to `CC(C)CCN1CCC(Oc2ccc(NC(=O)c3ccccc3)cc2Cl)CC1` [TCMDC-133977], the “% Inhibition” value falls from 18.04% to 11.22%.

Going from `CC(=O)C1=NN(c2ccc(C)cc2)C(c2cccs2)N1c1ccccc1` (centres unmarked) [TCMDC-125627] to `O=C(Nc1ccc(OC2CCN(Cc3ccccc3)C2)c(Cl)c1)c1cccs1` (centres unmarked) [TCMDC-133970], the “% Inhibition” value rises from -78.13% to 30.53%.

First: COc1ccc(NS(=O)(=O)c2ccc(Oc3nc(C)nc4sc5c(c34)CCCC5)cc2)cc1 [TCMDC-124337]
Second: COc1ccc(NC(=O)c2c(NC(=O)c3cccs3)sc3c2CCCC3)cc1 [TCMDC-125745]
The “% Inhibition” value of the first is higher: 4.693% for the first, -21.48% for the second.

Going from `CNC(=O)c1cc(S(=O)(=O)Nc2ccc(OC)cc2)cs1` [TCMDC-124815] to `CC(C)CCOc1ccc(NC(=O)c2cccs2)cc1` [TCMDC-125121], the “% Inhibition” value rises from 61.29% to 83.04%.

First: CC1(C)CC2CC(C)(CN2C(=O)c2cc(C(C)(C)C)nn2Cc2ccccc2)C1 (centres unmarked) [TCMDC-133777]
Second: O=C(Nc1cc(Cl)ccc1-n1cncn1)C1(c2ccccc2)CC1 [TCMDC-125455]
The “% Inhibition” value of the first is lower: -28.49% for the first, 2.448% for the second.

Compared with `O=C(COc1ccccc1Cc1ccccc1)Nc1cc(Cl)ccc1-n1cncn1` [TCMDC-125098], `COc1ccc(CN2CCN(CC(=O)Nc3cc(Cl)ccc3-n3cncn3)CC2)cc1F` [TCMDC-125242] is higher in “% Inhibition” value: -48.08% for the first, 66.84% for the second.

First: CN1CCCc2ccc(NC(=O)c3ccc(-c4cc(C(F)(F)F)nn4C)s3)cc2C1 [TCMDC-133945]
Second: CN1CCCC1CCNc1ncc2c(-c3ccc(NC(=O)Nc4cc(C(F)(F)F)ccc4F)cc3)nn(C)c2n1 (centres unmarked) [TCMDC-141584]
The “% Inhibition” value of the first is lower: -15.63% for the first, 59.4% for the second.

First: CC(C)c1ccc(-c2noc(SCC(=O)N(C)c3ccc(F)cc3)n2)cc1 [TCMDC-124744]
Second: CCCNCc1ccc(-c2ccc(CN(C(=O)c3nn(-c4ccccc4)nc3C)C(C)CN(C)C)cc2)nc1 (centres unmarked) [TCMDC-141551]
The “% Inhibition” value of the first is lower: -3.802% for the first, 64.23% for the second.

First: CCN1CCN(C(=O)NC(C(=O)N2CCCC(COc3ccc(Cc4ccccc4)cc3)C2)c2cccs2)C(=O)C1=O (centres unmarked) [TCMDC-139273]
Second: CCCNCc1ccc(-c2ccc(CN(C(=O)c3nn(-c4ccccc4)nc3C)C3CC3)cc2)nc1 [TCMDC-141550]
The “% Inhibition” value of the first is lower: 35.06% for the first, 42.93% for the second.

First: CN1CCCC1CCNc1ncc2c(-c3ccc(NC(=O)Nc4cc(C(F)(F)F)ccc4F)c(F)c3)nn(C)c2n1 (centres unmarked) [TCMDC-141610]
Second: O=C(NC1CCN(c2ncc(C(F)(F)F)cc2Cl)CC1)c1cccs1 [TCMDC-133802]
The “% Inhibition” value of the first is higher: 99.17% for the first, 15.64% for the second.

Going from `CCCCCC(C)N=C(Nc1ccc(C#N)cc1O)Nc1ccccc1Br` (centres unmarked) [TCMDC-140129] to `N#Cc1ccc2c(c1)CCN(CCC1CCC(NC(=O)c3cc4ccc(Br)cc4[nH]3)CC1)C2` (centres unmarked) [TCMDC-139195], the “% Inhibition” value rises from -25.57% to -25.15%.

Going from `Cc1cc([N+](=O)[O-])ccc1N1CCN(CCCCNC(=O)c2ccc(NC(=O)c3ccc(Cl)cc3)cc2)CC1` [TCMDC-138261] to `CC(Oc1ccc(NC(=O)c2cccs2)cc1)C(=O)c1ccc(Cl)cc1` (centres unmarked) [TCMDC-125438], the “% Inhibition” value rises from 16.06% to 17.92%.

Going from `C[C@@H](CC1CCCCC1)OC(=O)N(C)[C@H]1CCN(C#N)C1` [TCMDC-138501] to `N#CN1CC[C@@H](OC(=O)N[C@@H]2C[C@H]2c2ccccc2)C1` [TCMDC-133724], the “% Inhibition” value falls from 35.73% to 29.13%.

First: CC(C)C[C@H](NC(=O)[C@H](Cc1ccccc1)N(C[C@H](Cc1ccccc1)NC(=O)OC(C)(C)C)C(=O)C(F)(F)F)C(=O)NC1CCN(Cc2ccccc2)CC1 [TCMDC-132059]
Second: Cc1nn(-c2ccccc2)nc1C(=O)N(Cc1ccc(-c2ccc(CNCCc3ccc(S(C)(=O)=O)cc3)cn2)cc1)C(C)CN(C)C (centres unmarked) [TCMDC-141524]
The “% Inhibition” value of the first is lower: -19.61% for the first, 25.84% for the second.

Compared with `CCCOc1ccc(NC(=O)c2cccs2)cc1Cl` [TCMDC-141129], `CC(C)CCN1CCC(Oc2ccc(NC(=O)c3cccs3)cc2Cl)C1` (centres unmarked) [TCMDC-133979] is higher in “% Inhibition” value: 16.1% for the first, 54.06% for the second.

Going from `Cc1ccc(C(=O)Nc2ccc(OC3CCN(CCC(C)C)C3)c(Cl)c2)cc1` (centres unmarked) [TCMDC-133983] to `CC(C)CCN1CCC(Oc2ccc(NC(=O)c3cccs3)cc2Cl)CC1` [TCMDC-133974], the “% Inhibition” value rises from 31.29% to 92.16%.

First: COc1ccc(NC(=O)c2cc(NC(=O)C3(N)CC3)c(=O)n(Cc3ccc(C(N)=O)cc3)c2)cc1 [TCMDC-136554]
Second: CCCNCc1ccc(-c2ccc(CN(CCOC)C(=O)c3nn(-c4ccccc4)nc3C)cc2)nc1 [TCMDC-141549]
The “% Inhibition” value of the first is lower: 19.66% for the first, 77.73% for the second.

Going from `Cc1[nH]c2c(NCc3ccc(F)cc3)nccc2c1C` [TCMDC-132310] to `CCCNCc1ccc(-c2ccc(CN(C(=O)c3nn(-c4ccccc4)nc3C)C3CCOCC3)cc2)nc1` [TCMDC-141547], the “% Inhibition” value falls from 15.19% to 9.201%.

Compared with `CCCNCc1ccc(-c2ccc(CN(Cc3cnc(C)cn3)C(=O)c3nn(-c4ccccc4)nc3C)cc2)nc1` [TCMDC-141548], `CS(=O)(=O)n1c(CN2CCN(c3ncc(C(F)(F)F)cc3Cl)CC2)nc2ccccc21` [TCMDC-134291] is higher in “% Inhibition” value: 27.98% for the first, 88.45% for the second.

For `O=C(O)CNCC(O)c1ccccc1` (centres unmarked) [TCMDC-131775], the “% Inhibition” value was 4.722%.
